In article PMC7862700, “An all-to-all approach to the identification of sequence-specific readers for epigenetic DNA modifications on cytosine” one finds binding signal data, which are given here for 2 sequences.

What all share (test): DAPPL (digital affinity profiling via proximity ligation, sequencing); 10 mM Tris-HCl pH 7.5, 50 mM NaCl, 1 mM DTT, 4% glycerol, room temperature, 30 min; GST-TFs on glutathione beads, 16-mer random dsDNA library, 0.1% formaldehyde crosslink after washing; high values mean tight binding
What all share (conditions): protein: recombinant; tags: N-terminal GST; dsDNA, one strand shown

For test [1], the target named is T1, FLI1 (Homo sapiens, UniProt Q01543 1-452).
T1 sequence: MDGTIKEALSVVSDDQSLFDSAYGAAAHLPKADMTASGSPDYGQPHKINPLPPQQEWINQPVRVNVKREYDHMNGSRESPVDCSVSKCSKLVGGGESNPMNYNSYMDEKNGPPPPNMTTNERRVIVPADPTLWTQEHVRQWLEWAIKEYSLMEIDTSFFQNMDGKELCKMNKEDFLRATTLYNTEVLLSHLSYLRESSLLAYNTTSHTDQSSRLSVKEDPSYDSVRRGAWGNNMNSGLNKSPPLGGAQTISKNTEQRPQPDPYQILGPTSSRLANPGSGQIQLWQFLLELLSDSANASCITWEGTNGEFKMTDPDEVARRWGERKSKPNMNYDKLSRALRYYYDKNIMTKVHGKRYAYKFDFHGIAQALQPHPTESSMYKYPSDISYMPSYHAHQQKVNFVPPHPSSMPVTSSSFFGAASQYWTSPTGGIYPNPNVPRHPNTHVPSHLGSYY
Put shortly:
(§1)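 Binding signal is defined as a hexamer's read frequency for one factor over its frequency for the tag-only sample. To obtain reads, GST-fused human transcription factors were expressed in yeast, captured on glutathione beads, barcoded with DNA and pooled with that sample. Pools met 200 nmole of a 16-mer random double-stranded DNA library in Tris/NaCl/DTT/glycerol buffer for 30 min at room temperature before washing, 0.1% formaldehyde crosslinking, proximity ligation (BsaI/T4 ligase, 1 h, 37 °C), PCR and Illumina NextSeq500 sequencing.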

The target in test [2] is T2, ELK1 (Homo sapiens, UniProt P19419 1-428).
T2 sequence: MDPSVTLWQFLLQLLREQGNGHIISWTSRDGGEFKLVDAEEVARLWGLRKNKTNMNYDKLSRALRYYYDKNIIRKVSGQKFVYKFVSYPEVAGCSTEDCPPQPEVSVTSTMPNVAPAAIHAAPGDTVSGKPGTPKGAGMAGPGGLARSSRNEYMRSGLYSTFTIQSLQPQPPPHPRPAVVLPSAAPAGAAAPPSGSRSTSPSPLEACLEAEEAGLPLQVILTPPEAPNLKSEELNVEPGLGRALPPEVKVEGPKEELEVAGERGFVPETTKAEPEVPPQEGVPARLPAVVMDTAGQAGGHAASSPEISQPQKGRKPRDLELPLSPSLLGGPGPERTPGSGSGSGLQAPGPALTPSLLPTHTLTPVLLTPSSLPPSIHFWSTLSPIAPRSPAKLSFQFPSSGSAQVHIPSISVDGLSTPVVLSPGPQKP
A digest of the protocol: as §1

Test [3] deals with T3, GABPA (Homo sapiens, UniProt Q06546 1-454).
T3 sequence: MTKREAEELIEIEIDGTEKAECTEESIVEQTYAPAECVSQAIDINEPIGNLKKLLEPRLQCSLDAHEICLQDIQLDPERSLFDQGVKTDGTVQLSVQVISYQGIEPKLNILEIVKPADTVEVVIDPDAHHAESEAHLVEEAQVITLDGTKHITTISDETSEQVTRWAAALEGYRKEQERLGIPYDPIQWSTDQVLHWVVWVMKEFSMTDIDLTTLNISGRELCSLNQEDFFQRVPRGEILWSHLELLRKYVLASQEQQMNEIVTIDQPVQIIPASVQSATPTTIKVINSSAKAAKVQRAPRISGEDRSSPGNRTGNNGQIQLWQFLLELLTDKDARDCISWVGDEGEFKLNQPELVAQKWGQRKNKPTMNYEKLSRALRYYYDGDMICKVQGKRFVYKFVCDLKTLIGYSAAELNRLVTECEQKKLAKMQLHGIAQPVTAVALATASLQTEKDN
A digest of the protocol: as §1

In test [4] the target is T4, ERG (Homo sapiens, UniProt P11308 1-479).
T4 sequence: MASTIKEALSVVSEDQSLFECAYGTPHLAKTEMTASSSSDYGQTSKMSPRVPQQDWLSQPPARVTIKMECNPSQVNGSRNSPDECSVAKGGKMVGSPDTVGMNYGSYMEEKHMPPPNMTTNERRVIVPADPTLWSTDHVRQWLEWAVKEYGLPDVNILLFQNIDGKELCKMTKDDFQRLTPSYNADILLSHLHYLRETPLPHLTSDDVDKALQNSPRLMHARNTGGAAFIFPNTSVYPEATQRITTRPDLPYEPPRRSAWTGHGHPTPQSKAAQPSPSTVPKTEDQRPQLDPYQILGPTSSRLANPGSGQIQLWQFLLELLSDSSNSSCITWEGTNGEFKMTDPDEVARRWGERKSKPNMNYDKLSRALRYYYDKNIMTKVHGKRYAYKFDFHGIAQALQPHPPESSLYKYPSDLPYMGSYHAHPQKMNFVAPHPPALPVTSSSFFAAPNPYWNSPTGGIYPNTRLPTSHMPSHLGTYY
A digest of the protocol:
as §1

Test [5] deals with ELF1 (Homo sapiens, UniProt P32519 1-619). A digest of the protocol:
as §1

Test [6] has as its target T5, EHF (Homo sapiens, UniProt Q9NZC4 1-300).
T5 sequence: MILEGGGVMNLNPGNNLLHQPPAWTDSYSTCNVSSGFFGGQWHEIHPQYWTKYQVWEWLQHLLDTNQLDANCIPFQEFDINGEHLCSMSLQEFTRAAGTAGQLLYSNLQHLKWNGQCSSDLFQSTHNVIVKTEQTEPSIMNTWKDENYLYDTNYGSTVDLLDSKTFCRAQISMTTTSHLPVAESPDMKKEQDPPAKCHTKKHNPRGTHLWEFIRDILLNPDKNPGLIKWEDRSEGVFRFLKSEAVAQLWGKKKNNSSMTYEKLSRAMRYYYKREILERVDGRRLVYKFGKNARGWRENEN
Put shortly: as §1

Test [7] concerns the target SPI1 (Homo sapiens, UniProt P17947 1-270). A digest of the protocol: as §1
For test [8], the target named is SPIB (Homo sapiens, UniProt Q01892 1-262). A digest of the protocol:
as §1

Test [9] has as its target T6, ELK3 (Homo sapiens, UniProt P41970 1-407).
T6 sequence: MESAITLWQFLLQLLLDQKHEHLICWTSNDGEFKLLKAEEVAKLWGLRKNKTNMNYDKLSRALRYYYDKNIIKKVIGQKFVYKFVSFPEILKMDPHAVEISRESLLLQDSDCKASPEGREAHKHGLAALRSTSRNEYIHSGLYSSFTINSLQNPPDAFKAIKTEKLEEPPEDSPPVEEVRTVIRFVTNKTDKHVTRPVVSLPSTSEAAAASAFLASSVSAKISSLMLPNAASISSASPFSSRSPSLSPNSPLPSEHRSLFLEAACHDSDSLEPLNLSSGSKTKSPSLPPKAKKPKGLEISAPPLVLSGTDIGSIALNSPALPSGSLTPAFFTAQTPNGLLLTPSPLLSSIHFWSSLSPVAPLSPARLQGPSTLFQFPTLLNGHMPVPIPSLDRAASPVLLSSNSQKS
A digest of the protocol: as §1

Test [10] deals with T7, FEV (Homo sapiens, UniProt Q99581 1-238).
T7 sequence: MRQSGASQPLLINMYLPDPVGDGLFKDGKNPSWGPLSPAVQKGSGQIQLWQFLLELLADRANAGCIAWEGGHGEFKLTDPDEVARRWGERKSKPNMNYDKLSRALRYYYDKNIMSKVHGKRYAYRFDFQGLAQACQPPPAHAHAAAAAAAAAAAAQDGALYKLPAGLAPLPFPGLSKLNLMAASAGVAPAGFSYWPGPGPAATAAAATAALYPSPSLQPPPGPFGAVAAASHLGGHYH
Put shortly: as §1

Test [11] addresses ETV5 (Homo sapiens, UniProt P41161 1-510). Put shortly:
as §1

For test [12], the target named is T8, SPIC (Homo sapiens, UniProt Q8N5J4 1-248).
T8 sequence: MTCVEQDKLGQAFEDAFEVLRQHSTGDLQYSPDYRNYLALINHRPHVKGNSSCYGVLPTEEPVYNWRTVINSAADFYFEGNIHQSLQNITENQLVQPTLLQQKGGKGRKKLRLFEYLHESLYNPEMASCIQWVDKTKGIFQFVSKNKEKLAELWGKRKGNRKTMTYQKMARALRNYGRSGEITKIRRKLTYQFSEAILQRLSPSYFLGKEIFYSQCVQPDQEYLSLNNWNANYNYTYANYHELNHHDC
A digest of the protocol:
as §1

The target in test [13] is ELF4 (Homo sapiens, UniProt Q99607 1-663). Put shortly: as §1
Test [14] addresses T9, ELK4 (Homo sapiens, UniProt P28324-2 1-405).
T9 sequence: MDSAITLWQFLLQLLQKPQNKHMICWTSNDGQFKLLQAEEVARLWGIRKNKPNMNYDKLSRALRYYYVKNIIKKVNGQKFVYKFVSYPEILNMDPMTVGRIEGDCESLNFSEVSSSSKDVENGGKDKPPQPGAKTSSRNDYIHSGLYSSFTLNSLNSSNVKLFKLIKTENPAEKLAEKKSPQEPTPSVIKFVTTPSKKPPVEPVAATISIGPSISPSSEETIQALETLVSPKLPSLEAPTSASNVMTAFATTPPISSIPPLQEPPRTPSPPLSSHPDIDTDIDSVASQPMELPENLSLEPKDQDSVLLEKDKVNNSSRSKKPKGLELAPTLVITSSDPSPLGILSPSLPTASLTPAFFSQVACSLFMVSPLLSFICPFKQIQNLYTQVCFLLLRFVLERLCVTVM
Put shortly: as §1

The target in test [15] is T10, ETV2 (Homo sapiens, UniProt O00321 1-342).
T10 sequence: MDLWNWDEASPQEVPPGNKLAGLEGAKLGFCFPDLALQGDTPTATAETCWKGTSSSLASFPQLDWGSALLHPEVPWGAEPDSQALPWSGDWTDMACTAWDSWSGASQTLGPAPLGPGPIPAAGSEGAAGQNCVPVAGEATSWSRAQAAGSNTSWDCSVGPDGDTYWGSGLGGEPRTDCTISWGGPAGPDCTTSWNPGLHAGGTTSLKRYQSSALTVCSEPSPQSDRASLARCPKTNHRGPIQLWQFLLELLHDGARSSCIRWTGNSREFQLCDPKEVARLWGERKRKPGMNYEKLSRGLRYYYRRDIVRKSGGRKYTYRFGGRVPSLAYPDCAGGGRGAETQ
Put shortly:
as §1

The target in test [16] is T11, ELF3 (Homo sapiens, UniProt P78545 1-371).
T11 sequence: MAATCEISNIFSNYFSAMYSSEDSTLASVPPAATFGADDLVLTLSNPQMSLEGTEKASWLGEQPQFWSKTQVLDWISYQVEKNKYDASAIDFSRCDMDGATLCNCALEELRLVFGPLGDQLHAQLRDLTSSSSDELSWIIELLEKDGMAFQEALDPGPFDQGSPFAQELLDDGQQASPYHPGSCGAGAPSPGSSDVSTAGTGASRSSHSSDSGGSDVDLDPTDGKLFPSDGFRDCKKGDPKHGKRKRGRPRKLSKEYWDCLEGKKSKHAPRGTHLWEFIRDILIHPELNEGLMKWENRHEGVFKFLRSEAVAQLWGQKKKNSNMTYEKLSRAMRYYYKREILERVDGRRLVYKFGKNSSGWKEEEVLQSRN
A digest of the protocol:
as §1

For test [17], the target named is ETV1 (Homo sapiens, UniProt P50549 1-477). Put shortly:
as §1

Chain of ETV5 (P41161 whole entry): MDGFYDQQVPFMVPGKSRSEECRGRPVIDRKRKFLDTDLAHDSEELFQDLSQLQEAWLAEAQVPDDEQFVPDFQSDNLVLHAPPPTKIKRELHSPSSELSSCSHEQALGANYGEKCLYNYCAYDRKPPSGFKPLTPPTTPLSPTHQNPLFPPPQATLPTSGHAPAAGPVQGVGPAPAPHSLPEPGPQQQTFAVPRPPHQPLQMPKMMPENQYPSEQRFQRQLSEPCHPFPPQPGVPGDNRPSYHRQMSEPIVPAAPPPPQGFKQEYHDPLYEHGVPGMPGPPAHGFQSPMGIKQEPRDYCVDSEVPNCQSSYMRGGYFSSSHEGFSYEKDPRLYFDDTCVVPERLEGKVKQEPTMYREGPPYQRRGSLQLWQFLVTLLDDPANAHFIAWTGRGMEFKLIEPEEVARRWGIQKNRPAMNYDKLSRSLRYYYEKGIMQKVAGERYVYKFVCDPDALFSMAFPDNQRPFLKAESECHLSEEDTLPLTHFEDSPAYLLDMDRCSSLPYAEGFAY
Chain of ETV1 (P50549 whole entry): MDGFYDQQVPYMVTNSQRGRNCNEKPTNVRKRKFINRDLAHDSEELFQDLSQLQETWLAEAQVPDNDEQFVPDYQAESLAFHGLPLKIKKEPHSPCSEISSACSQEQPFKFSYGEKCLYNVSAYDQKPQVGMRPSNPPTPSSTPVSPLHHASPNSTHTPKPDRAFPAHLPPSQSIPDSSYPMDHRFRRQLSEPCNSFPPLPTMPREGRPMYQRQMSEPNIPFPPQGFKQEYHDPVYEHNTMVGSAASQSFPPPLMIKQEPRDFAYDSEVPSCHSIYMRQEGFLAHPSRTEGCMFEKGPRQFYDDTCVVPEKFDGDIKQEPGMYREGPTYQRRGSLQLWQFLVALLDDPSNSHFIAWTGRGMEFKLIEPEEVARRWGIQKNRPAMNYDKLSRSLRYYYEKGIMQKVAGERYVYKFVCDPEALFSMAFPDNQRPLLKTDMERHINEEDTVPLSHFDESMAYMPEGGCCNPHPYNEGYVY
Chain of ELF4 (Q99607 whole entry): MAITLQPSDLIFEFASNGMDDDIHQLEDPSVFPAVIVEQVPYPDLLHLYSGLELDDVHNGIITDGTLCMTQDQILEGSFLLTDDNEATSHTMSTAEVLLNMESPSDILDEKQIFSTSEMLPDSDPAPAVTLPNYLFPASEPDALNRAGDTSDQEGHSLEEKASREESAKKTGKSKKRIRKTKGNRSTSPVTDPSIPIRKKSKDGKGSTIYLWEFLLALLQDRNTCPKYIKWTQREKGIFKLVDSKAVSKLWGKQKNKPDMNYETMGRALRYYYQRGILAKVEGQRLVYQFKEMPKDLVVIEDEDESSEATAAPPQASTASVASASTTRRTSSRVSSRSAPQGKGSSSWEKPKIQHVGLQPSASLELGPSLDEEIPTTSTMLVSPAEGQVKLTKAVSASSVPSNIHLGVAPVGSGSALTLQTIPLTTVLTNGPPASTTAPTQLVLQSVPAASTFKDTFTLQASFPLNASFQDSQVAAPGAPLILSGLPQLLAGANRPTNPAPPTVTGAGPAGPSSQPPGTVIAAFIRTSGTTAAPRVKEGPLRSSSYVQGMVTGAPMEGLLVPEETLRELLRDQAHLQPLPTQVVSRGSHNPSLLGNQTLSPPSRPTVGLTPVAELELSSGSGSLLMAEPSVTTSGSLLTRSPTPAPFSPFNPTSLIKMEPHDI
Chain of SPIB (Q01892 whole entry): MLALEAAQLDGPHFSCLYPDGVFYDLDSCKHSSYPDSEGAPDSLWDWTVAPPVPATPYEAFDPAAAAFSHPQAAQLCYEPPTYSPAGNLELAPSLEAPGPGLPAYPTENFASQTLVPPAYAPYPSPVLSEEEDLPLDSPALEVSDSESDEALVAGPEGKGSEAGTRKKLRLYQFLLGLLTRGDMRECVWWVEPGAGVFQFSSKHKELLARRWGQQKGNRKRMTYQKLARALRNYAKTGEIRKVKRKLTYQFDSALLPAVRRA
Chain of ELF1 (P32519 whole entry): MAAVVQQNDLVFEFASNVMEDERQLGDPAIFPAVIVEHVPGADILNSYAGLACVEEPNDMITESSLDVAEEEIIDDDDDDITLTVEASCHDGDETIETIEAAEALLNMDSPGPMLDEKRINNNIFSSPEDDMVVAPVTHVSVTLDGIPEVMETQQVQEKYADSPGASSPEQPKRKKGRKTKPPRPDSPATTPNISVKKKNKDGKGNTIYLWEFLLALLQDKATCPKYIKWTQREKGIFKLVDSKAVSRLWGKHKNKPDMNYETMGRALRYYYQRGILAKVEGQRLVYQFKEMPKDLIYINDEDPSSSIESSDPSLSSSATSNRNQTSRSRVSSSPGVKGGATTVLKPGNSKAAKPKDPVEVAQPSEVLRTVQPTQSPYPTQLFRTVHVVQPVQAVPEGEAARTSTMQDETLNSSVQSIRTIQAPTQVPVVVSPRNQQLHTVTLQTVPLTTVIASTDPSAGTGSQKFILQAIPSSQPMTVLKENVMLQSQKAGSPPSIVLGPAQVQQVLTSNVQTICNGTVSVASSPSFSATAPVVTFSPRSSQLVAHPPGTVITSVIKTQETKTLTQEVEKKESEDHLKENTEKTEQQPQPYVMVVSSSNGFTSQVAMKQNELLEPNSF

Consider AGTACA, for which the binding signal in test [1] is 1.13 fold enrichment (6-mer frequency, TF over GST control); in [2] it was 1.16 fold enrichment (6-mer frequency, TF over GST control); in test [3] it was 1.12 fold enrichment (6-mer frequency, TF over GST control); in test [4], 1.19 fold enrichment (6-mer frequency, TF over GST control); in test [5], 1.08 fold enrichment (6-mer frequency, TF over GST control); in [6] it was 1.13 fold enrichment (6-mer frequency, TF over GST control). The binding signal in test [7] is 1.17 fold enrichment (6-mer frequency, TF over GST control); in test [8], 1.07 fold enrichment (6-mer frequency, TF over GST control); in [9], 1.31 fold enrichment (6-mer frequency, TF over GST control); in [10], 1.13 fold enrichment (6-mer frequency, TF over GST control); in test [11], 1.13 fold enrichment (6-mer frequency, TF over GST control); in test [12], 1.07 fold enrichment (6-mer frequency, TF over GST control). Besides, the binding signal was 1.19 fold enrichment (6-mer frequency, TF over GST control) in test [13]; 1.07 fold enrichment (6-mer frequency, TF over GST control) in test [14]; 1.01 fold enrichment (6-mer frequency, TF over GST control) in test [15]; 1.13 fold enrichment (6-mer frequency, TF over GST control) in [16]; 1.11 fold enrichment (6-mer frequency, TF over GST control) in test [17].

For CATCCG, the binding signal in test [1] was 2.09 fold enrichment (6-mer frequency, TF over GST control); in test [2], 2.2 fold enrichment (6-mer frequency, TF over GST control); in [3], 1.86 fold enrichment (6-mer frequency, TF over GST control); in test [4] it was 2.45 fold enrichment (6-mer frequency, TF over GST control); in test [5], 1.86 fold enrichment (6-mer frequency, TF over GST control); in [6], 2.19 fold enrichment (6-mer frequency, TF over GST control). Moreover, the binding signal in test [7] is 2.01 fold enrichment (6-mer frequency, TF over GST control); in test [8], 2.29 fold enrichment (6-mer frequency, TF over GST control); in test [9] it was 2.5 fold enrichment (6-mer frequency, TF over GST control); in [10], 2.77 fold enrichment (6-mer frequency, TF over GST control); in test [11], 2.19 fold enrichment (6-mer frequency, TF over GST control); in [12], 2.11 fold enrichment (6-mer frequency, TF over GST control). Besides, the binding signal is 1.82 fold enrichment (6-mer frequency, TF over GST control) in test [13]; 1.71 fold enrichment (6-mer frequency, TF over GST control) in test [14]; 2.11 fold enrichment (6-mer frequency, TF over GST control) in [15]; 1.9 fold enrichment (6-mer frequency, TF over GST control) in test [16]; 2.19 fold enrichment (6-mer frequency, TF over GST control) in test [17].
